Publication PMC10163288
The list is a sample of the results. The true hit rate is not given.

B1: il2ra_site1_1z92_normal_mot_HHH_b1_00893_000000159_0001_19_35_H_._43152d1d296b358565056a4a32fd9b81_0001_1_af2_0001_0000300029_0000001_0_af2pred_0001_af2pred_1_s … (protein)
chain: DDEELEEKLKEAAENRDVEKLEELLRELLELLGDPAVKFLLEFFERLLKRDEEDAVKNVLRFVSF
B2: il2ra_site1_2b5i_normal_mot_HHH_b1_06428_000000224_0001_1_17_H_._HHH_b1_02461_0001_0000700038_0000001_0_af2pred_dldesign_0_af2pred (protein)
chain: SSSSSSLAEARRLLLETEELLKAGKLEELAKLKKRIDALKAASDDPKVKKIADLINEALESSSSS
B3: il2ra_site2_2erj_normal_mot_c2bf78bdce995293a161f7082e24b401_0001_af2_000000082_0001_17_32_H_._HHH_b1_07868_0001_0000100001_0000001_0 (protein)
chain: SSSSSDEEEIRREVEELLEKVEEVPDLEEAYRLANEALRLASRLQDEELLRLILEVVQRHSSSSS
B4: il2ra_site2_3nfp_normal_mot_HHH_b1_05627_af2_000000038_0001_43_56_H_._HHH_b1_07199_af2_0001_0000600017_0000001_0 (protein)
chain: SSSSDKAEEYLRIALELLEEAIKAGDEESAKSILEVARLAAELHNDEEVEERLEELEELLSSSSS
B5: il2ra_site1_3nfp_normal_mot_HHH_b1_04049_af2_000000244_0001_42_55_H_._d1fb33ed66649044859e967e86ea168f_0001_af2_0001_0000200005_0000001_0 (protein)
chain: TKEKAIEDIIRALKQLPDPEVRELAEEAEELLENGDPEEALKVLKEAAKLLGDPVLEKLIEQYLT
B6: il2ra_site2_3nfp_sap_7_mot_HHH_b2_00746_000000285_0001_20_36_H_._HHH_b2_00413_af2_0001_0000200017_0000001_0_0001 (protein)
chain: SSSSDEVEELLREIRELLEEGDTYEAAQLLVRVSEIAAKLGDPELVKIVLELYKILKEKASSSSS
B7: il2ra_site2_3nfp_normal_mot_HHH_b1_05785_af2_000000002_0001_41_57_H_._HHH_b1_03527_af2_0001_0000800015_0000001_0 (protein)
chain: SSSSDEAEEYVKAALALLEEALEQGDEELFEKLARLIELAIEDLGNPELEERLEELKERGSSSSS
B8: il2ra_site2_2erj_sap_23_mot_ca9fcc9ace360711d783d1260e4fbff1_0001_1_af2_000000007_0001_15_32_H_._HHH_b2_04203_af2_0001_0000300022_0000001_0_0001 (protein)
chain: SSSDREEARVHFLAFRAMRLNNNGNPEEAQKVLEEAKEIAEENNNEELREWLEAMERTIKHSSSS
B9: il2ra_site2_3nfp_sap_18_mot_HHH_b1_07556_000000077_0001_42_55_H_._HHH_b2_07201_0001_0000400029_0000001_0_0001 (protein)
chain: SSSSDEEEEVKRSLEYLKAVAKLHNDEELQEVIEEAERILEEDNDPEKAAEALSEIALKLASSSS
B10: il2ra_site1_2b5i_sap_7_mot_HHH_b1_05947_000000126_0001_42_56_H_._HHH_b1_05810_af2_0001_0000100008_0000001_1_0001_af2pred_0001_af2pred (protein)
chain: SSSSSEEEQRAFELYHEASRAFSNGDKERARELLEEAIELAEEAGDPKIKRELEQFLEMLSSSSS
B11: il2ra_site1_3nfp_sap_21_mot_HHH_b2_04910_af2_000000236_0001_1_18_H_._4946fae19574d7b03d9e348227509a78_0001_0001_0000300023_0000001_0_0001_af2pred_0001_af2pred (protein)
chain: SSSDEREVHKLLKEALEAALKGNPEEARELLEEAERLAKELNNPRAEHTVEKALKSFERARSSSS
B12: il2ra_site2_2erj_normal_mot_76e6e8f7232a9e65eeaab5ff8ecb4c96_0001_000000242_0001_17_31_H_._HHH_eva_0320_af2_0001_0000500007_0000001_1 (protein)
chain: SSTEEEEVRRVVEEAEELIKRGDLEEAEEVLSEAFTLVYELGDEELVILILELAHELVRLLAKSS
B13: il2ra_site2_2erj_normal_mot_af86707857d369f3e1d85dcabc5f9321_0001_000000201_0001_14_29_H_._HHH_b1_07617_0001_0001000035_0000001_1_af2pred_0001_af2pred (protein)
chain: SSSSDEEEQIERLLREARELLEEGDPERAREVVWEAAQLAAESDNEELLKEILELLREIHGSSSS
B14: il2ra_site1_2b5i_normal_mot_HHH_b1_00432_000000039_0001_1_18_H_._HHH_b1_02735_0001_0000300013_0000001_0_af2pred_dldesign_0_af2pred (protein)
chain: SSSSSSDEEIEAAEDLALQALKEKDKEKRKELLEEALRLAQKGKDAKLVAQIQELLERLKSSSSS
B15: il2ra_site2_3nfp_normal_mot_HHH_b2_04451_000000238_0001_21_37_H_._HHH_b2_00723_af2_0001_0000500044_0000001_0 (protein)
chain: SSSSDLEEEVERLIEEVERLLEEGDKHEAAQLLLEATKLVAELNNEELARILLELFELLQKSSSS
B16: il2ra_site1_3nfp_sap_8_mot_d8099cd8ef6a59b9c03de2010570d688_0001_af2_000000259_0001_37_51_H_._HHH_b2_05910_0001_0000100005_0000001_0_0001 (protein)
chain: SAEEFVKRAKELVPPELQELLERALELALKRQDPKLARLLIKAVAAIQQGDPEKAEEVLKELEER
B17: il2ra_site1_2b5i_normal_mot_HHH_b1_08745_af2_000000166_0001_39_57_H_._HHH_b1_05884_0001_0000600032_0000001_0_af2pred_dldesign_0_af2pred (protein)
chain: SSSSSPEIQKLREMFEEADRLFKAGKYEEAKELLEKALKLAKELGANLELRIIQSALEQLESSSS
B18: il2ra_site1_2b5i_sap_15_mot_1dae16775e8f4074d71d019417416b97_0001_af2_000000275_0001_1_12_H_._HHH_b2_07869_0001_0000400013_0000001_1_0001_af2pred_0001_af2pred_1 (protein)
chain: SSSSTDVAREVFRLLEEADRLARNGNPEEAEKLLREAEELAEENGNRALLKFVRAALRALSSSSS
B19: il2ra_site1_2b5i_sap_9_mot_HHH_b2_07540_af2_000000089_0001_1_16_H_._HHH_b1_01333_af2_0001_0000100003_0000001_0_0001_af2pred_0001_af2pred (protein)
chain: SSSSSSEELLELLREADELFKNGNPEEAEKVLERAEELAERNGTKSMLRSVRSMLELLRESSSSS

molecular target: il2ra, P01589; experiment: yeast display titration
Sequence (P01589 whole entry): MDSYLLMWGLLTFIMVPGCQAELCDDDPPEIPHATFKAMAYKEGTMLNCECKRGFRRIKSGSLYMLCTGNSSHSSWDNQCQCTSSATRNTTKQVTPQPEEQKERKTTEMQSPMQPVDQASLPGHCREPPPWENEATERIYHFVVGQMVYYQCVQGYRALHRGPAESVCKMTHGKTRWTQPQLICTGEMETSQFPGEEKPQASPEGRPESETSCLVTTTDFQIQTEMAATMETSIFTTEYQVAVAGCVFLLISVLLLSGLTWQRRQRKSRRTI

Apparent Kd, inactive:
B1 > 2.78 µM
B2 no binding seen
B3 no binding seen
B4 no binding seen
B5 no binding seen
B6 no binding seen
B7 no binding seen
B8 no binding seen
B9 no binding seen
B10 no binding seen
B11 no binding seen
B12 no binding seen
B13 no binding seen
B14 no binding seen
B15 no binding seen
B16 no binding seen
B17 no binding seen
B18 no binding seen
B19 no binding seen
